This is an account of results in PubChem BioAssay AID602350 (Broad Institute, 2012).

Measured potencies and affinities stand elsewhere. Unmarked numbers belong to inactive results.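 Rule for the calls: active = absorbance falls by 30% or more versus neutral controls, with a potency fitted within twice the top valid dose; inconclusive = no clear call, values can overlap the other calls; inactive = change opposite to expected direction, plus the rest.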

The target of this test is Protein disulfide-isomerase (Homo sapiens) (UniProt P07237). The test can be described thus: inhibition of PDI-driven insulin aggregation – biochemical, turbidity, absorbance, cherry-picked samples, dose response (AID 602350).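 Note: 0% = neutral controls and -100% = rutin hydrate positive control wells.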 Conditions: recombinant PDI insulin aggregation, absorbance 650 nm, 90 min; series mostly up to 19.5 µM; activity change, negative = inhibition: at the top concentration.
Sequence of Protein disulfide-isomerase (Homo sapiens) (P07237 whole entry, looked up): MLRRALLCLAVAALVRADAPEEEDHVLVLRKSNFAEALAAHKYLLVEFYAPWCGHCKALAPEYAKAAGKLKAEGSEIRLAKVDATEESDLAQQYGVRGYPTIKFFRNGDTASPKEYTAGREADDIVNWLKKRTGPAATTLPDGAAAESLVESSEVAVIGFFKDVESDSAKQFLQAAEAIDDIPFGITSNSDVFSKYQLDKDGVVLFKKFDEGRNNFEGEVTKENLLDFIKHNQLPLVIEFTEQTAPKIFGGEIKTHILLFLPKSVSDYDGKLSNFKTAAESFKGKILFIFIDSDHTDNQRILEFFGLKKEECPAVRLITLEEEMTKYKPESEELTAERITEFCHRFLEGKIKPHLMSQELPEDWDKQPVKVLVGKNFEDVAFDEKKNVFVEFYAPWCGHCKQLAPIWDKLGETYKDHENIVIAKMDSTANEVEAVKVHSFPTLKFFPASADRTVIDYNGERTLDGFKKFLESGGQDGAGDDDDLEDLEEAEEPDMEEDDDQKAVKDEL
As for `C[C@H]1CCCC(=O)CCCCCc2cc(O)cc(O)c2C(=O)O1`, the “activity change, negative = inhibition” value was 8.5%.
Regarding `NC(=O)CSc1nnc([C@@H](N)Cc2c[nH]c3ccccc23)o1`, the “activity change, negative = inhibition” value was -3.03%.
On to `CC(Cc1ccc(O)cc1)NCC(O)c1ccc(O)c(O)c1` (stereo unspecified), for which the “activity change, negative = inhibition” value is -11.8%.
As to `CCOC(=O)C1(CCOc2ccccc2)CCN(Cc2cccc(O)c2)CC1`, the “activity change, negative = inhibition” value was -12.9%.
In the case of `CCOC(C(=O)OCCCN(CC)CC)(c1ccccc1)c1ccccc1`, the “activity change, negative = inhibition” value was 8.02%.
Take `CN1CCN(CCOC2c3ccccc3CSc3ccc(Cl)cc32)CC1` (stereo unspecified): the “activity change, negative = inhibition” value was -3.03%.
